ClpP mod: qHTS Assay for Activators of ClpP | ATP-dependent Clp protease proteolytic subunit (Bacillus subtilis (strain 168)), P80244 | purified B. subtilis ClpP, FRET peptide cleavage, 20 min | Potency, µM (highest dose often 57.5 µM), for inactives: at the highest dose activity change, negative = active | actives 1.9% (n = 340,000); active = well fitted falling curve with a large enough effect; inconclusive = small, poorly fitted or top-dose-only effect; inactive = no such curve, though single readings can be large or run the other way; also: the source files actives as falling curves though it sought activators and does not explain the sign; nearly all actives have a fitted effect of over 65% in size
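Purified B. subtilis ClpP, 10 microg/mL final in Tris/HCl pH8 with KCl, BSA, glycerol and Tween-20, cleaved an Abz/nitrotyrosine-quenched decapeptide. Fluorescence (ex 320, em 430) was read at 0 and 20 min at room temperature. Delta was normalized to 5.8 microM ADEP and DMSO/no-enzyme controls.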
TDP1 block: inhibitors of human tyrosyl-DNA phosphodiesterase TDP1 | AID 485290 | recombinant TDP1, AlphaScreen DNA substrate cleavage | actives 0.28% (n = 350,000) | Potency, µM (series often up to 130 µM), for inactives: at the highest dose activity change, negative = inhibition, most hits filed as inhibitors; also: % is scaled to controls: 0 for no effect and ±100 for the full control effect; nearly all actives have a fitted effect of over 40% in size
Target sequence (Q9NUW8 whole entry, looked up): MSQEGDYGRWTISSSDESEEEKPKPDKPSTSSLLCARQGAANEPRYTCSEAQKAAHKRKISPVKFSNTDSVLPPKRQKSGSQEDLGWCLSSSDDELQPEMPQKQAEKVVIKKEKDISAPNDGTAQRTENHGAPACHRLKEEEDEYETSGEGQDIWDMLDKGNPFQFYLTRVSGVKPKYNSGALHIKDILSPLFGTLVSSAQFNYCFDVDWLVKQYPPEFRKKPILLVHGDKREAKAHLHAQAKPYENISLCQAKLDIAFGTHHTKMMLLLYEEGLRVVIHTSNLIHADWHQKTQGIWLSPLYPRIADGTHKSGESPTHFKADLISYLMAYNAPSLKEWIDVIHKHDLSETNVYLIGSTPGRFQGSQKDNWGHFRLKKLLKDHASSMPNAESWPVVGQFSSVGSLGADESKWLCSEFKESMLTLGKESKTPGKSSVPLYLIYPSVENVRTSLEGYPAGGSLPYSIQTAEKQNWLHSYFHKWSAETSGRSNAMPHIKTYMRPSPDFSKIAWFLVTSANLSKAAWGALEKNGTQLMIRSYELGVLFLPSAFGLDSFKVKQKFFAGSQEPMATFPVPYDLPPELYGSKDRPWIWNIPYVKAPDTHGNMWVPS
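Signal: AlphaScreen proximity between streptavidin donor and anti-FITC acceptor beads on intact substrate. Reaction: Tdp1 1 nM, substrate 15 nM final, 5 min RT after 15 min compound preincubation.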
TDP1 cell noCPT: qHTS for Inhibitors of human tyrosyl-DNA phosphodiesterase 1 (TDP1): qHTS in cells in absence of CPT | actives 15% (n = 420,000) | Potency, µM (highest dose often 46.2 µM), without a hit: at the top dose activity change, negative = growth inhibition, actives largely listed as inhibitors | DT40 Tdp1-/- hTDP1 cells, no CPT, ATP luminescence, 48 h; also: % is scaled to controls: 0 for no effect and ±100 for the full control effect; nearly all actives have a fitted effect of over 55% in size
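Cells were dispensed at 400 per well, compounds added by pin tool, plates incubated ≥48 hr at 37 °C, then CellTiter-Glo added for 30 min at room temperature before luminescence reading. Line: DT40 Tdp1-/- complemented with hTDP1; camptothecin omitted.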
TDP1 cell CPT: growth inhibition of DT40 Tdp1-/-;hTDP1 cells with camptothecin (screen for TDP1 inhibitors); chicken DT40 Tdp1-/-;hTDP1 cells + 20 nM CPT, ATP luminescence, 48 h; AID 686979; actives 12% (n = 420,000); Potency, µM (titrated, usually from 46.2 µM), for the others: top-dose activity change, negative = growth inhibition, hits mostly inhibitors; also: % is scaled to controls: 0 for no effect and ±100 for the full control effect; nearly all actives have a fitted effect of over 55% in size
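Cell growth measured by CellTiter-Glo luminescence after a minimum 48 h, 37 C compound exposure with 20 nM CPT in Tdp1-knockout DT40 cells stably expressing hTDP1, seeded 400/well; qHTS titration format.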
* = called active by the depositor; ? = inconclusive; / = not tested or not shown; [ ] = remark or other dose. Sampled rows, rich in hits. Any-hit rate of the full collection: about 17%. Unless noted, calls follow the shape of the dose curve; as a rule, active = well fitted curve in the direction sought with a large enough effect; inconclusive = small, poorly fitted or top-dose-only effect, or another doubt; inactive = no such curve, though single readings can be large; an effect the other way counts as inactive or inconclusive. Potency is read from the fitted curve at half-maximal effect.

SMILES | ClpP mod | TDP1 block | TDP1 cell noCPT | TDP1 cell CPT
O=C(Nc1ccc(F)cc1)C(c1ccnc2ccccc12)N1CCN(C(=O)c2ccco2)CC1 (stereo not given) | -2.8% | / | -9.6% | 9.4%
CC1CCCN(Cc2c(O)ccc3c(=O)c(-c4ccccc4Cl)c(C(F)(F)F)oc23)C1 (stereo not given) | -0.2% | / | 0.2% | 0.8%
Cc1cccc(N(CC(=O)NCCSc2ccccn2)S(=O)(=O)c2ccccc2)c1 | -1.5% | 2.3% | 14.6µM* | ?
O=C(O)C1=NN(c2cc(Cl)c(S(=O)(=O)O)cc2Cl)C(=O)C1 | / | / | -0.1% | -12.6%
CCOC(=O)c1cc(S(=O)(=O)NCc2ccc(C)cc2)[nH]n1 | -3.1% | 5.3% | -16.3% | ?
Cc1ccc(-n2c(-c3ccc(Cl)cc3)c[n+]3c2CCC3)cc1 | 0.5% | -4.1% | 3.26µM* | 3.26µM*
COc1ccc([C@H]2N[C@]3(CCCN(Cc4ccccc4)C3=O)[C@H]3C(=O)N(Cc4ccccc4)C(=O)[C@@H]23)cc1 | -1.3% | / | ? | -6.5%
COCCCNC(=O)c1ccc(Cn2c(=O)c3ccccc3n(CC(=O)NCCc3ccc(OC)c(OC)c3)c2=O)cc1 | / | 1.1% | 18.4µM* | 23.1µM*
O=C(NC1CCCc2c1cnn2-c1ccc(F)cc1F)c1ccccc1N1CCOCC1 (stereo not given) | -10.4% | 3.1%[56.1 µM] | 23.1µM* | ?
Cc1ccc(CN(C)C(=O)c2cccc(S(=O)(=O)N3CCN(Cc4ccccc4)CC3)c2)o1 | -2.3% | 11.5% | ? | ?
Cn1c(=O)n(C)c2cc([N+](=O)[O-])c(N3CCN(S(C)(=O)=O)CC3)cc21 | -16.0% | 0.6% | -24.4% | 27.0%
CCCCc1nn2c(=O)cc(COC(=O)c3cccs3)nc2s1 | -1.8% | 7.1% | -11.7% | -26.5%
CCOc1ccc(/C=C/c2nc(C#N)c(N3CCN(c4ccccc4)CC3)o2)cc1 | 3.9% | 4.7% | -14.3% | ?
O=C(c1cc2n(n1)C(C(F)(F)F)CC(c1ccco1)N2)N1CCc2ccccc2C1 (stereo not given) | -0.6% | 4.4% | 18.4µM* | ?
COc1ccc(NS(=O)(=O)c2ccc(C(=O)N3CCN(Cc4ccccc4)CC3)cc2)cc1 | -0.9% | 5.8% | ? | 11.6µM*
CCc1cc2c(cc3c(=O)n(CC(=O)NC(C)C)nc(CC)n32)s1 | 0.3% | -2.0% | 16.4µM* | ?
C=CCn1c(CSCc2ccccc2)nnc1SCC(=O)N1CCN(c2ccccc2)CC1 | -1.0% | -5.5% | 14.6µM* | ?
CC(C)c1ccc(Nc2c(-c3ccccn3)nc3ccccn23)cc1 | -4.3% | 17.6% | 2.06µM* | 9.2µM*
CN(C)C(=O)COc1ccc(C(=O)/C=C/c2cccnc2)cc1 | / | 4.5%[0.0935 µM] | 13µM* | 16.4µM*
CS(=O)(=O)Nc1nc2n(n1)C(c1ccccc1)C=C(c1ccc(Br)cc1)N2 (stereo not given) | 8.91µM* | -2.6% | -18.4% | -22.8%
CCOc1ccc(C2c3c(oc4ccc(C)cc4c3=O)C(=O)N2CCCN(C)C)cc1 (stereo not given) | 0.1% | -0.9% | -6.4% | 2.4%
CC(=O)c1ccc(NC(=O)CSc2nc3c(=O)n(C)c(=O)n(C)c3n2C)cc1 | 1.1% | 0.0% | -13.0% | 6.7%
CC(=O)Oc1ccc(Cn2c(C)c(C(=O)NCc3ccccc3C(F)(F)F)sc2=O)cc1 | -0.5% | / | ? | ?
Cc1cc(C(C)(C)C)oc1C(=O)N(CC(=O)NC1CCCC1)Cc1ccc(F)cc1 | 0.2% | -2.6% | ? | 20.6µM*
C=CCOC(=O)C1=C[C@H](c2cn(C(C)=O)c3ccccc23)[C@@H](CCCO)[C@H](OCC)O1 | 0.5% | 3.8% | ? | ?
SMILES | ClpP mod | TDP1 block | TDP1 cell noCPT | TDP1 cell CPT
CCCCCCCCCCCCCCCC(=O)OCC(COP(=O)(O)O)OC(=O)CCCCCCCCCCCCCCC (stereo not given) | / | 4.9% | 0.1%[4.12 µM] | 3.2%[4.12 µM]
Cc1oc(-c2ccc(Cl)cc2)nc1CN1CCCC(C(=O)NCc2ccc(Cl)cc2)C1 (stereo not given) | 0.4% | 2.3% | ? | ?
COc1ccc(/C=C/C(=O)NCCN=C2NS(=O)(=O)c3ccccc32)cc1 | / | -3.1% | -9.3% | -10.5%
CCOC(=O)c1ccc(NC(=O)C2CCN(C(=O)c3ccc(OC)c(OC)c3)CC2)cc1 | -3.2% | 7.1%[56.1 µM] | 20.6µM* | ?
N#Cc1ccccc1Cn1c(=O)n(Cc2ccc(C(=O)NC3CCN(Cc4ccccc4)CC3)cc2)c(=O)c2ccccc21 | 1.2% | 4.5% | 7.3% | 2.4%
O=S(=O)(NCCc1csc2nc(-c3ccccc3)nn12)c1cccs1 | 1.2% | 5.2% | 16.4µM* | ?
COCCn1c(SCc2ccc(OC)c(F)c2)nc2ccccc2c1=O | 1.2% | -5.0% | 20.6µM* | 16.4µM*

Source: PubChem (National Center for Advancing Translational Sciences (NCATS))
